Measurements published in PubChem BioAssay (Tox21).
Results filed as inconclusive are left out. A call without a number means that no potency is given here. Values without a mark were called inactive. Activity calls are given as the source filed them. Unless noted, calls come from the whole dose curve; as a rule, active = well fitted curve in the direction sought with a large enough effect in the repeat runs; inconclusive = weak or mixed curves; inactive = no such curve, though single readings can be large; an effect the other way counts as inactive or inconclusive.

Legend:
[1] = qHTS assay to identify small molecule antagonists of the thyroid receptor (TR) signaling pathway - cell viability counter screen (AID 743064); note: nearly all actives have a fitted effect of over 50% in size
How it was run: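 Rat GH3 pituitary tumor cells stably expressing two TR response elements driving luciferase were plated, rested 4 h, then dosed with library compounds and T3 (1 nM final). After 23.5 h at 37 °C, CellTiter-Fluor was added for 30 min and fluorescence recorded.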

[2] = qHTS assay to identify small molecule antagonists of the thyroid receptor (TR) signaling pathway (AID 743065); note: series mostly up to about 70 µM; nearly all actives have a fitted effect of over 55% in size
How it was run: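 GH3.TRE-Luc rat pituitary cells carrying two TR response elements driving luciferase were plated for 4 h, given compound plus 1 nM T3 (final), and incubated 23.5 h at 37 C. ONE-Glo luminescence measured reporter inhibition; CellTiter-Fluor fluorescence tracked cytotoxicity.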

[3] = tested on: thyroid hormone receptor (rat, GH3 cells); assay: qHTS assay to identify small molecule agonists of the thyroid receptor (TR) signaling pathway (AID 743066; calls by dose curve)
[4] = target: Estrogen receptor (Homo sapiens) (UniProt P03372); assay: qHTS assay to identify small molecule antagonists of the estrogen receptor alpha (ER-alpha) signaling pathway (AID 743069; active = well fitted curve in the direction sought with a large enough effect in the signal ratio in the repeat runs, not every such curve was filed as active; the % refers to the signal ratio)
Sequence of Estrogen receptor (Homo sapiens) (P03372 whole entry, looked up): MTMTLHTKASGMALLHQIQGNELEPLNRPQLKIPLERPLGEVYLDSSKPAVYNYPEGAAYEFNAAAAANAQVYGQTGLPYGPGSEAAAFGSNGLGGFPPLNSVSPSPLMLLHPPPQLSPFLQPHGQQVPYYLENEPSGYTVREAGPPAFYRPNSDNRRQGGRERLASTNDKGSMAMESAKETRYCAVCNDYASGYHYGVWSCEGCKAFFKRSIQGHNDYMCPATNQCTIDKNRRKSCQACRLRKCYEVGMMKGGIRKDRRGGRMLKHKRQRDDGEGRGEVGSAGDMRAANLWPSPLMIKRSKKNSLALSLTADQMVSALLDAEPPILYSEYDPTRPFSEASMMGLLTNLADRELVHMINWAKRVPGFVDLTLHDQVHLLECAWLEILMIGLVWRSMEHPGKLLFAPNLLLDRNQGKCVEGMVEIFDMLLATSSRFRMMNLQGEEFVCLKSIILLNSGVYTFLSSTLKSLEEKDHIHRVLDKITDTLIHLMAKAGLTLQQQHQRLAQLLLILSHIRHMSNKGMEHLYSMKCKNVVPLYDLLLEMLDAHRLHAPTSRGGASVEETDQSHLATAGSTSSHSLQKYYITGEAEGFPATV
How it was run: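 Screening used a UAS-driven beta-lactamase reporter integrated into HEK293 cells expressing ER-alpha, stimulated with 17beta-estradiol alongside test compounds over 18 hr at 37C; signal came from LiveBLAzer B/G FRET fluorescence.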

[5] = qHTS assay to identify small molecule antagonists of the estrogen receptor alpha (ER-alpha) signaling pathway - cell viability counter screen (AID 743074; calls by dose curve; note: nearly all actives have a fitted effect of over 45% in size)
[6] = target: Estrogen receptor (Homo sapiens) (UniProt P03372); assay: qHTS assay to identify small molecule agonists of the estrogen receptor alpha (ER-alpha) signaling pathway (AID 743075; calls by dose curve)
[7] = target: Estrogen receptor (Homo sapiens) (UniProt P03372); assay: qHTS assay to identify small molecule agonists of the estrogen receptor alpha (ER-alpha) signaling pathway using the BG1 cell line (AID 743079); note: nearly all actives have a fitted effect of over 20% in size
[8] = qHTS assay to identify small molecule antagonists of the estrogen receptor alpha (ER-alpha) signaling pathway using the BG1 cell line (AID 743080; calls by dose curve;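 note: BG1 cells stimulated with 17beta-estradiol alongside compound; series mostly up to about 70 µM; nearly all actives have a fitted effect of over 25% in size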)
How it was run: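 Endogenous full-length ER-alpha in BG1-Luc-4E2 cells drives a stably integrated 4×ERE luciferase gene; compounds were tested against 17beta-estradiol over 21.5 h, with luminescence and multiplexed viability fluorescence recorded.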

[9] = qHTS assay to identify small molecule antagonists of the estrogen receptor alpha (ER-alpha) signaling pathway using the BG1 cell line - cell viability counter screen (AID 743081);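 note: compound given together with 17beta-estradiol as the ER stimulus; series mostly up to about 70 µM; nearly all actives have a fitted effect of over 45% in size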
Aromatase (Homo sapiens) = Aromatase (Homo sapiens) (UniProt P11511); assay: qHTS assay to identify aromatase inhibitors (AID 743083); note: series mostly up to about 70 µM; nearly all actives have a fitted effect of over 55% in size
Sequence of Aromatase (Homo sapiens) (P11511 whole entry, looked up): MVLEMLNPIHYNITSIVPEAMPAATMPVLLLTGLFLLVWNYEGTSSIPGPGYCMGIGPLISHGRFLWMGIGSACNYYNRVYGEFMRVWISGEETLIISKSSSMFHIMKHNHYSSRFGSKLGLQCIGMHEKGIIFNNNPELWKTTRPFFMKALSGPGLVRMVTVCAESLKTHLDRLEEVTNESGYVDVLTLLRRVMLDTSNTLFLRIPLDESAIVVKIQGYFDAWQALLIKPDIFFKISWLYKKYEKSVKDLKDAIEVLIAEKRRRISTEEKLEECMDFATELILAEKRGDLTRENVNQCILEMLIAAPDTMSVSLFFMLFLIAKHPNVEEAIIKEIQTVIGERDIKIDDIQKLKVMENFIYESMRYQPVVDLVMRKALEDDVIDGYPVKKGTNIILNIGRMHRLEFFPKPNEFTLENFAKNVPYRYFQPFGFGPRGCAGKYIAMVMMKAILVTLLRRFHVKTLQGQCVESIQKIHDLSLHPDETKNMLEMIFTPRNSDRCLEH

[10] = qHTS assay to identify aromatase inhibitors - cell viability counter screen (AID 743084);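 note: cells stimulated with testosterone during compound exposure; nearly all actives have a fitted effect of over 55% in size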
[11] = target: Aryl hydrocarbon receptor (Homo sapiens) (UniProt P35869); assay: qHTS assay to identify small molecule that activate the aryl hydrocarbon receptor (AhR) signaling pathway (AID 743085);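 note: HG2L7.5c1 human HepG2 liver cells with stably integrated DRE-driven firefly reporter; series mostly up to about 70 µM; nearly all actives have a fitted effect of over 15% in size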
Sequence of Aryl hydrocarbon receptor (Homo sapiens) (P35869 whole entry, looked up): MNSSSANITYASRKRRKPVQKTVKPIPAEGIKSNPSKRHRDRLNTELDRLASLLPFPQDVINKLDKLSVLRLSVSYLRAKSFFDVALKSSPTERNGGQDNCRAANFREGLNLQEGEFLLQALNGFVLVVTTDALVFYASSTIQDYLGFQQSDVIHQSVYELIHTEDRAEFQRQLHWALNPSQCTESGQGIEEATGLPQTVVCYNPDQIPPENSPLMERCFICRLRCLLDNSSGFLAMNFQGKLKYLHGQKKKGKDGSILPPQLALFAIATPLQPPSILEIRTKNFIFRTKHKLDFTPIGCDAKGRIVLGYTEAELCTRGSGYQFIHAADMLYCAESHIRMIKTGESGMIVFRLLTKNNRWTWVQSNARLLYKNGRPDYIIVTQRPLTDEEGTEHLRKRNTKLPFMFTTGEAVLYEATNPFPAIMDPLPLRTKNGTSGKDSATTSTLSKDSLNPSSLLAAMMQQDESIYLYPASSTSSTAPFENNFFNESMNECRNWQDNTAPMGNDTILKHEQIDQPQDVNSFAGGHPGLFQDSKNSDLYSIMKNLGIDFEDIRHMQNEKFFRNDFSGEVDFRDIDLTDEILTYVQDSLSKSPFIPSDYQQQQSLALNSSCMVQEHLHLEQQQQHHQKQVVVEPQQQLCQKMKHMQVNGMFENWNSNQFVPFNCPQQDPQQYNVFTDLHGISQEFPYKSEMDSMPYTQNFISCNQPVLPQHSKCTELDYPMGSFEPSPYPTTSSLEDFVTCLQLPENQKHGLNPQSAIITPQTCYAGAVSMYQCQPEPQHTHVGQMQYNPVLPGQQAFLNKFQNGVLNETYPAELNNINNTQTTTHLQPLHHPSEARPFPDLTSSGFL
How it was run: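 Compounds were tested in HepG2 hepatocellular carcinoma cells harbouring a stably integrated luciferase gene under control of 20 DREs. Increased reporter signal after 24 h treatment at 37C was taken as AhR activation.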

[12] = qHTS assay to identify small molecule that activate the aryl hydrocarbon receptor (AhR) signaling pathway - cell viability counter screen (AID 743086);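 note: HepG2 liver cells carrying the AhR DRE luciferase reporter; series mostly up to about 70 µM; nearly all actives have a fitted effect of over 45% in size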
How it was run: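 HepG2-AhR-luc (HG2L7.5c1) cells, 4000/well, were preincubated 5 h at 37C, exposed to compound in qHTS format for 24 hr at 37C, then given CellTiter-Fluor for 30 min; viability was read as fluorescence in the reporter wells.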

[13] = target: Peroxisome proliferator-activated receptor gamma (Homo sapiens) (UniProt P37231); assay: qHTS assay to identify small molecule agonists of the peroxisome proliferator-activated receptor gamma (PPARg) signaling pathway (AID 743094; active = well fitted activation curve with a large enough effect in the signal ratio in the repeat runs, not every such curve was filed as active; the % refers to the signal ratio)
Sequence of Peroxisome proliferator-activated receptor gamma (Homo sapiens) (P37231 whole entry, looked up): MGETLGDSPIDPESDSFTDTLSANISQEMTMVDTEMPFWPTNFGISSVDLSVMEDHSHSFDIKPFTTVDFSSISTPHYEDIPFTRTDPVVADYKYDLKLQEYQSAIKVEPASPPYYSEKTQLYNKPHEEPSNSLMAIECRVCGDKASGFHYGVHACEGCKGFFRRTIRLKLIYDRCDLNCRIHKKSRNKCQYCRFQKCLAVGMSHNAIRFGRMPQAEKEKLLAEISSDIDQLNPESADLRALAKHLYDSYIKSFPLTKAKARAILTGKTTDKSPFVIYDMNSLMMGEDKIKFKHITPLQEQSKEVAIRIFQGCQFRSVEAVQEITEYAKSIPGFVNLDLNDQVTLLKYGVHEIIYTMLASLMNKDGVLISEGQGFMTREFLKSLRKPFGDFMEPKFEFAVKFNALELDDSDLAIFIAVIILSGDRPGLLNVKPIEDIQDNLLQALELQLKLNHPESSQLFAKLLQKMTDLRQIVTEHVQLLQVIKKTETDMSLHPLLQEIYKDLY
How it was run: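 Agonism was assessed in a beta-lactamase reporter system, HEK293H cells with a stably integrated UAS-bla construct under PPARg control; the 17 h treatment at 37C preceded a 1 h room-temperature FRET substrate read.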

[14] = qHTS assay to identify small molecule antagonists of the peroxisome proliferator-activated receptor gamma (PPARg) signaling pathway - cell viability counter screen (AID 743194); note: nearly all actives have a fitted effect of over 55% in size
How it was run: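 PPARg-UAS-bla HEK293H cells were plated, rested 5 h at 37 C, then treated with compounds plus rosiglitazone (50 nM final) for 17 h at 37 C; viability was then read by CellTiter-Glo luminescence after 30 min at room temperature.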

[15] = qHTS assay for small molecule agonists of the antioxidant response element (ARE) signaling pathway (AID 743202; active = well fitted activation curve with a large enough effect in the signal ratio in the repeat runs, not every such curve was filed as active; the % refers to the signal ratio; note: potency is the fitted concentration of half-maximal effect)
How it was run: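 Steps: seed ARE-bla HepG2 cells (2,000/well); incubate 5 h at 37 C; add compounds by pin tool; incubate 16 h at 37 C; add FRET substrate; read fluorescence after 2 h at RT.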

[16] = qHTS assay for small molecule agonists of the antioxidant response element (ARE) signaling pathway - cell viability counter screen (AID 743203; calls by dose curve; note: nearly all actives have a fitted effect of over 55% in size)
How it was run: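 ATP content via CellTiter-Glo luminescence served as the viability measure. Cells: ARE-bla HepG2, 2,000 per well. Exposure: 16 hrs, 37C/5% CO2.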

[17] = qHTS assay for small molecule activators of the heat shock response signaling pathway - cell viability counter screen (AID 743209); note: nearly all actives have a fitted effect of over 50% in size
How it was run: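 Compounds dissolved in DMSO were added to overnight-plated HSE-bla HeLa cells and left 5 h at 37 C. Cell viability was quantified by luminescence using CellTiter-Glo.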

[18] = qHTS assay for small molecule activators of the heat shock response signaling pathway (AID 743210; active = well fitted activation curve with a large enough effect in the signal ratio in the repeat runs, with a control signal flat, not every such curve was filed as active; the % refers to the signal ratio;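 note: HeLa cells with beta-lactamase reporter driven by heat shock elements; series mostly up to about 63 µM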)
How it was run: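 Activation of heat shock element-controlled beta-lactamase expression is measured in HeLa cells by LiveBLAzer FRET fluorescence, with compound exposure lasting 5 h at 37 C and substrate loading 2.5 h at room temperature.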

[19] = target: Peroxisome proliferator-activated receptor gamma (Homo sapiens) (UniProt P37231); assay: qHTS assay to identify small molecule antagonists of the peroxisome proliferator-activated receptor gamma (PPARg) signaling pathway (AID 743191; calls by dose curve; note: series mostly up to about 63 µM; nearly all actives have a fitted effect of over 30% in size)
How it was run: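 GeneBLAzer PPARg UAS-bla HEK293H cells carrying a UAS-driven beta-lactamase reporter were plated at 3000 cells/well, preincubated 5 h at 37C, then given compound for 17 h at 37C; LiveBLAzer B/G FRET substrate was read after 1 h at room temperature.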

Compound	Potency [1]	Potency [2]	outcome [3]	outcome [4]	outcome [5]	Potency [6]	Potency [7]	outcome [8]	Potency [9]	outcome (Aromatase (Homo sapiens))	Potency [10]	Potency [11]	Potency [12]	Potency [13]	outcome [14]	Potency [15]	outcome [16]	Potency [17]	outcome [18]	outcome [19]
OCC1CCC(CO)CC1 (stereo unspecified)	inactive	inactive	inactive	inactive	inactive	inactive	inactive	inactive	inactive	inactive	inactive	inactive	inactive	inactive	inactive	inactive	inactive	inactive	inactive	
O=C(O)CNC(=O)CNC(=O)CNC(=O)CSC(=O)c1ccccc1	inactive	inactive	inactive	inactive	inactive	inactive	inactive	inactive	inactive	inactive	inactive	inactive	inactive	inactive	inactive	inactive	inactive	inactive	inactive	inactive
NCCOCCN	inactive	inactive	inactive	inactive	inactive	inactive	inactive	inactive	inactive	inactive	inactive	inactive		inactive	inactive	inactive	inactive	inactive	inactive	inactive
CCO[Si](CC)(OCC)OCC	inactive	inactive	inactive	inactive	inactive	inactive	inactive	inactive	inactive	inactive	inactive	inactive			inactive	inactive	inactive	inactive	inactive	
Cc1cc(C)c(C(=O)O)c(C)c1	inactive	inactive	inactive	inactive	inactive	inactive	inactive	inactive	inactive	inactive	inactive	inactive	inactive	inactive	inactive	inactive	inactive	inactive	inactive	inactive
CCCCOCC(C)O (stereo unspecified)	inactive	inactive	inactive	inactive	inactive	inactive	inactive	inactive	inactive	inactive	inactive	inactive	inactive	inactive	inactive		inactive	inactive	inactive	inactive
CC(C)(C)NC[C@H](O)COc1cccc2c1CCCC2=O	inactive	inactive	inactive	inactive	inactive	inactive	inactive	inactive	inactive	inactive	inactive	inactive	inactive	inactive	inactive	inactive	inactive	inactive	inactive	inactive
Cc1ccccc1C(N)=O	inactive	inactive	inactive	inactive	inactive	inactive	inactive	inactive	inactive	inactive	inactive	inactive	inactive	inactive	inactive	inactive		inactive	inactive	
Cc1c(Cl)cccc1Cl	inactive	inactive	inactive	inactive	inactive	inactive	inactive	inactive	inactive	inactive	inactive	inactive		inactive	inactive	inactive	inactive	inactive	inactive	inactive
COc1nc(N)nc2nc[nH]c12	inactive	inactive	inactive	inactive	inactive	inactive	inactive	inactive	inactive	inactive	inactive		inactive	inactive	inactive	inactive		inactive	inactive	inactive
CCOC(=O)CC1(C)OCC(C)O1 (stereo unspecified)	inactive	inactive	inactive	inactive	inactive	inactive	inactive	inactive	inactive	inactive	inactive	inactive	inactive	inactive	inactive	inactive	inactive	inactive	inactive	
COC(=O)/C=C\C(=O)O	inactive	inactive	inactive	inactive	inactive	inactive	inactive	inactive	inactive	inactive	inactive	inactive	inactive	inactive	inactive	27.3 µM (active)	inactive	inactive		inactive
C[Si]1(C)O[Si](C)(C)O[Si](C)(C)O[Si](C)(C)O[Si](C)(C)O1	inactive	inactive	inactive	inactive	inactive	inactive	inactive	inactive	inactive	inactive	inactive	inactive	inactive	inactive	inactive	inactive	inactive	inactive	inactive	
CC(S)C(C)S (stereo unspecified)	inactive	inactive	inactive	inactive	inactive	inactive	inactive	inactive	inactive	inactive	inactive	inactive	inactive	inactive	inactive	inactive	inactive	inactive	inactive	inactive
CCCSSCCC	inactive	inactive	inactive	inactive	inactive	inactive	inactive	inactive	inactive	inactive	inactive	inactive	inactive	inactive	inactive	inactive	inactive	inactive	inactive	inactive
